Hits are enriched below; roughly 3% of the tested compounds scored in any of these assays.
mTORC1 inh – inhibitors of mTORC1 signaling in Tsc2-/- p53-/- MEF cells; Tsc2-/- p53-/- MEF, phospho-rpS6 immunofluorescence/PI, 24 h; Potency, µM (highest dose often 38.3 µM), without a hit: top-dose activity change, negative = inhibition, hits mostly inhibitors; 44,000 tested, 0.78% active;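 further: potency means the concentration at half of the fitted maximal effect; plate controls were DMSO for no effect and rapamycin for full effect; nearly all actives have a fitted effect of over 50% in size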
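Tsc2-/-, p53-/- mouse embryonic fibroblasts (empty-vector line) exposed to compound 24 hrs at 37 C, fixed, immunostained for phospho-rpS6 and counterstained with propidium iodide. Acumen laser scanning gives % positive cells from Alexa 488/PI ratio, thresholded using 7.5 nM rapamycin; PI count gives viability.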
PMP22 txn – modulators of PMP22 gene transcription in S16 Schwann cells; S16 Pmp22-F2sN Schwann cells, FLuc/NLuc coincidence luminescence, 24 h; Potency, µM (titrated, usually from 57.5 µM), for the others: top-dose activity change, negative = inhibition, usual class: inhibitors; 43,000 tested, 2% active; AID 1508649; active means clear falling dose curves in both reporters; inconclusive means both reporters move, but less clearly or upward; inactive means either reporter flat; the % is the NLuc reporter signal; further: potency means the concentration at half of the fitted maximal effect; on the % scale 0 is the no-effect control and ±100 the full control effect
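S16(c9) Schwann cells with FLuc/NLuc coincidence reporter in the Pmp22 3' UTR; compounds pin-transferred, 24 h at 37C. Dual-luciferase read: FLuc first, then NLuc after Stop&Glo, each 10 min at room temperature.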
p53null 39C tox – kills p53 null cells at the nonpermissive temperature; H1299 p53-null (neo) cells, 39C, ATPlite viability, 24 h; Potency, µM (doses to about 46.1 µM), without a hit: top-dose activity, negative = cell killing, usual class: cytotoxic; 55,000 tested, 0.97% active; AID 904;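 further: potency means the concentration at half of the fitted maximal effect; 0% = DMSO only and -100% = full killing by 100 µM tamoxifen; nearly all actives have a fitted effect of over 50% in size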
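Following overnight plating at 37C (600 cells/well), H1299-neo or H1299-p53A138V cells are dosed up to 46 uM. Incubation lasts 24 hr at 39C before ATP detection.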
p53null 32C kill – p53 null cell cytotoxicity, permissive temperature. H1299-neo p53 null cells, ATP luminescence, 24 h, 32C. Potency, µM (top dose mostly 46.1 µM), without a hit: top-dose activity change, negative = cytotoxicity, hits mostly cytotoxic. 55,000 tested, 0.62% active. AID 903;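 further: potency means the concentration at half of the fitted maximal effect; 0% = DMSO only and -100% = full killing by 100 µM tamoxifen; nearly all actives have a fitted effect of over 55% in size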
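H1299-neo, 600 cells/well; overnight 37C; cpd up to 46 uM, 24 h at 32C; ATPlite luminescence after 20 min RT; normalized to DMSO (0%) and tamoxifen 100 uM (100% kill); Hill-fit AC50.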
S16 viability – toxic to S16 Pmp22-F2sN Schwann cells | S16 Pmp22-F2sN Schwann cells viability, CellTiter-Glo, 24 h | AID 1508642 | 43,000 tested, 0.48% active | Potency, µM (highest dose often 57.5 µM), inactives show top-dose activity change, negative = cytotoxicity, most hits filed as cytotoxic; further: potency means the concentration at half of the fitted maximal effect; on the % scale 0 is the no-effect control and ±100 the full control effect; nearly all actives have a fitted effect of over 65% in size
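Viability was measured by CellTiter-Glo luminescence (15 min, room temperature). This followed 24 h at 37 °C of compound exposure (23 nL pin transfer) in S16 Pmp22-F2sN Schwann cells, 500-1,000 per well.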
GALC G270D up – galactocerebrosidase G270D activity enhancement, cell-based. AID 1159614. 145M-Twi-hGALC-G270D cells, HMU-beta-Gal fluorescence, 48 h. 45,000 tested, 0.1% active. Potency, µM (series often up to 57.5 µM), actives largely listed as activators. P54803; further: potency means the concentration at half of the fitted maximal effect; 0% is about no effect; nearly all actives have a fitted effect of over 65% in size
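qHTS, 1536-well; 145M-Twi-hGALC-G270D cells (WT line also made) in DMEM/F12 + 10% FBS; compound incubation on live cells; HMU-β-gal 0.1 mM final, pH 5.2, NaTC; carbonate stop; fluorescence increase = enhanced residual activity.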
NLuc sat counter – counter-screen for PMP22 expression modulators: NanoLuc inhibition, saturating substrate. Potency, µM (top dose mostly 57.5 µM), for the others: at the highest dose activity change, negative = inhibition, hits mostly inhibitors. 690 tested, 4% active. Secreted NLuc enzyme (filtered S16 cell medium), Nano-Glo luminescence. AID 1508638. shares compounds with PMP22 txn; further: potency means the concentration at half of the fitted maximal effect; on the % scale 0 is the no-effect control and ±100 the full control effect
NLuc Km ctr – inhibits NanoLuc under Km conditions, PMP22 counter-screen. shares compounds with PMP22 txn. secreted NLuc enzyme, coelenterazine luminescence, Km conditions. Potency, µM (titrated, usually from 57.5 µM), for inactives: at the top dose activity change, negative = inhibition, hits mostly inhibitors. 690 tested, 5% active. AID 1508639; further: potency means the concentration at half of the fitted maximal effect; on the % scale 0 is the no-effect control and ±100 the full control effect
FLuc ctr PMP22 – inhibits firefly luciferase, PMP22 counter-screen | shares compounds with PMP22 txn | purified P. pyralis FLuc, luminescence, 10 min | Potency, µM (top dose mostly 57.5 µM), for the others: top-dose activity, negative = inhibition, most hits filed as inhibitors | 690 tested, under 10 active | AID 1508640; further: % of control where 0% means no effect
Target sequence (P08659 whole entry, looked up): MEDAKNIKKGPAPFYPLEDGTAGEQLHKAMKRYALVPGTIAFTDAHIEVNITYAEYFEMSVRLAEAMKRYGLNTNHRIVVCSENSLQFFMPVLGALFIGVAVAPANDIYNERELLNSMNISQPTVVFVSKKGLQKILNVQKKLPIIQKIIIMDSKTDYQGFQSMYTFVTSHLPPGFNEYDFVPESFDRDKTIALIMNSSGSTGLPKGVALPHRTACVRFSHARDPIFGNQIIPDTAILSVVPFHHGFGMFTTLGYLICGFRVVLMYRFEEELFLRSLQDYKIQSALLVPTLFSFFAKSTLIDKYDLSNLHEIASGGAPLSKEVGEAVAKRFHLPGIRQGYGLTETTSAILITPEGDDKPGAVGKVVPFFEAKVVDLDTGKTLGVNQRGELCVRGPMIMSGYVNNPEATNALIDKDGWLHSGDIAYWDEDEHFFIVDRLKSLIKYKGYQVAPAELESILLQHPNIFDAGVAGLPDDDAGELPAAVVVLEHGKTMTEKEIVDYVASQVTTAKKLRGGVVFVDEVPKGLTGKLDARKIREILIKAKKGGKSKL
S16 viab conf – confirmation of cytotoxicity in S16 Pmp22-F2sN Schwann cells (luciferase reporters placed in the Pmp22 gene); S16 Schwann cells viability, CellTiter-Glo ATP luminescence, 24 h; 690 tested, 7% active; Potency, µM (titrated, usually from 57.5 µM), for inactives: at the top dose activity change, negative = viability loss, usual class: cytotoxic; shares compounds with PMP22 txn; further: potency means the concentration at half of the fitted maximal effect; on the % scale 0 is the no-effect control and ±100 the full control effect
PMP22 txn conf – PMP22 transcription modulation, confirmatory. shares compounds with PMP22 txn. S16 Schwann cells Pmp22-F2sN, dual luciferase, 24 h. Potency, µM (series often up to 57.5 µM), without a hit: at the top dose activity change, negative = inhibition, most hits filed as inhibitors. 690 tested, 22% active; active means clear falling dose curves in both reporters; inconclusive means both reporters move, but less clearly or upward; inactive means either reporter flat; the % is the FLuc reporter signal; further: potency means the concentration at half of the fitted maximal effect
PMP22 HiBiT cnf – rat PMP22 protein level modulation, confirmatory | shares compounds with PMP22 txn | S16 Schwann cells Pmp22-HiBiT, luminescence, 48 h | Potency, µM (doses to about 27.9 µM), for the others: at the highest dose activity change, negative = inhibition, usual class: inhibitors | 95 tested, under 10 active
Target sequence (P25094 whole entry, looked up): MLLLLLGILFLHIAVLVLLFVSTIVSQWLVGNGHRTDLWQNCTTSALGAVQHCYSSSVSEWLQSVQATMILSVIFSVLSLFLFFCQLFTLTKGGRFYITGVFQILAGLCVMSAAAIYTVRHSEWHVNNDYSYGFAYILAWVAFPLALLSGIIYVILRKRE
* marks the source's active call; other numbers are inactive results; i = inactive; ? = inconclusive; nt = no result shown. Unless noted, the call rests on the fitted dose curve; in most records, active means well fitted curve in the direction sought with a large enough effect; inconclusive means small, poorly fitted or top-dose-only effect, or another doubt; inactive means no such curve, though single readings can be large; an effect the other way counts as inactive or inconclusive.

SMILES	mTORC1 inh	PMP22 txn	p53null 39C tox	p53null 32C kill	S16 viability	GALC G270D up	NLuc sat counter	NLuc Km ctr	FLuc ctr PMP22	S16 viab conf	PMP22 txn conf	others
CCn1cc(C(=O)NCCc2ccc(OC)c(OC)c2)c(=O)c2cc(S(=O)(=O)N3CCCCCC3)ccc21	0.6%	?	-9.7%	16.3%	?	i	?	?	-9.9%	-3.1%	-54.3%
COc1ccc(N2CC(NC(=O)c3ccco3)CC2=O)cc1OC (stereo not drawn)	-1.1%	-2.0%	3.8%	-4.7%	5.7%	i	nt	nt	nt	nt	nt
Cc1cccc(CS(=O)(=O)c2ncc(Cl)c(C(=O)Nc3nc4ccc(F)cc4s3)n2)c1	?	6.48µM*	-3.5%	1.5%	?	i	?	?	-5.0%	?	10.3µM*	PMP22 HiBiT cnf=?
Cc1ccc(NC(=O)c2ccc(-c3ccccc3)s2)cc1	0.5%	-3.5%	-20.5%	-5.2%	3.2%	i	nt	nt	nt	nt	nt
COc1ccc(-c2nn3c(=O)cc(CN4CCN(C(=O)c5ccc(C(C)(C)C)cc5)CC4)nc3s2)cc1	10.6%	-32.2%	-11.5%	2.0%	5.1%	i	nt	nt	nt	nt	nt
CCOc1ccccc1NC(=O)c1cnn2c(C(F)F)cc(-c3ccccc3)nc12	-18.3%	11.3µM*	-7.2%	19.8%	24.7%	i	-6.3%	2.3%	2.2%	16.5%	?
CCc1nnc(NC(=O)c2nc(S(C)(=O)=O)ncc2Cl)s1	?	9.46µM*	-10.7%	5.6%	?	i	?	?	-4.2%	?	13.8µM*	PMP22 HiBiT cnf=?
O=C(NC1CCCCC1)c1ccc(Cn2c(SCc3ccccc3F)nc3cccnc32)cc1	1.1%	-35.5%	-27.8%	-26.7%	?	i	nt	nt	nt	nt	nt
O=C(c1cccnc1)N1CCN(S(=O)(=O)c2ccc(Cl)cc2)CC1	nt	nt	7.2%	0.5%	nt	nt	nt	nt	nt	nt	nt
COc1ccc(Nc2ncc(C(=O)N3CCN(c4cccc(Cl)c4)CC3)c3ccccc23)cc1	-17.5%	13.5µM*	7.0%	27.1%	-16.0%	i	?	1.4%	6.3%	-11.2%	?
O=C(NCCc1csc(-c2ccc(F)cc2)n1)c1c(F)cccc1Cl	-8.2%	?	0.8%	3.3%	5.4%	i	?	?	?	-8.9%	28.6%
CCN(CC)C(=O)C1CCCN(c2ncnc3c2c(-c2ccccc2)cn3-c2cccc(C)c2)C1 (stereo not drawn)	7.1%	?	-1.2%	22.1%	-29.2%	i	nt	nt	nt	nt	nt
CCOC(=O)N1CCN(Cc2nc3cc(NC(=O)C(C)C)ccc3n2C(C)C)CC1	?	6.31µM*	-3.0%	4.4%	?	i	-13.9%	4.3%	6.3%	3.7%	-18.3%
CCn1c(=N)c(C(=O)NCc2cccnc2)cc2c(=O)n3cc(C)ccc3nc21	-10.8%	-5.6%	5.9%	4.0%	22.4%	i	nt	nt	nt	nt	nt
Cc1cc(Nc2cccc(Br)c2)n2c(nc3ccccc32)c1C#N	-4.8%	8.97µM*	-25.4%	-17.3%	?	i	-18.3%	?	7.0%	9.9%	?
CCOC(=O)N1CCN(Cc2nc3cc(NC(=O)c4ccccc4[N+](=O)[O-])ccc3n2C(C)C)CC1	0.6%	11.2µM*	-3.6%	-8.1%	?	i	?	-4.5%	-4.8%	7.5%	-21.6%
COc1cccc(NC(=O)N(Cc2cn(C)c3ccccc23)C2CCCCC2)c1	-2.2%	10µM*	?	-1.3%	?	i	?	?	-2.5%	2.2%	?
COc1ccccc1CNC(=O)Cn1c(=O)oc2cc(S(=O)(=O)N3CCC(C)CC3)ccc21	-5.1%	13.3µM*	-5.9%	?	?	i	-11.6%	-0.7%	0.6%	-17.8%	-25.6%
CCOc1ccccc1Nc1sc(C(=O)c2ccc(Cl)cc2)c(N)c1C#N	-2.8%	15µM*	11.1%	-7.0%	1.2%	i	-0.2%	3.9%	-2.5%	0.6%	-1.6%
COc1ccccc1Nc1c2c(nc3ccc(NC(=O)c4cccc(F)c4)cc13)CCCC2	?	10µM*	10µM*	?	?	i	-27.2%	-10.9%	-2.2%	13.7µM*	11.5µM*
COc1ccc(-c2cc(C)no2)cc1S(=O)(=O)N1CCc2ccccc21	-6.6%	-16.7%	-2.8%	-7.6%	0.6%	i	nt	nt	nt	nt	nt
COc1ccc(CC(=O)Nc2sc3c(c2C(=O)Nc2cccc(C)c2)CCCCC3)cc1	9.27µM*	10µM*	?	-13.4%	25.1µM*	i	-15.2%	5.6%	-13.5%	?	?
Cc1ccccc1Cn1c(=O)n(CC2CCC(C(=O)N3CCOCC3)CC2)c(=O)c2sccc21 (stereo not drawn)	-0.1%	11.9µM*	2.9%	6.2%	-8.4%	i	-8.3%	5.6%	1.9%	-2.2%	-24.4%
COc1ccc(NC(=O)CCS(=O)(=O)c2cc(Br)cc3c2N(C(C)=O)CC3)c(OC)c1	-6.3%	9.8%	3.6%	14.3%	-4.9%	i	nt	nt	nt	nt	nt
